SMILES strings stand for the structures. About 79,000 compounds went through this panel and 15% of them were active in at least one assay; those are over-represented in the sample as a whole. A number with no mark means an inactive call. The source made the active and inactive calls. Rule as the data show it: active = growth inhibition above about 70%; inactive = the rest.

This assay in a line: NCI Yeast Anticancer Drug Screen. Data for the rad50 strain (AID 155).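 Also: 0% = growth of vehicle-only cultures of the same strain.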 The settings on record: S. cerevisiae rad50 strain growth inhibition, active compounds read high; at 50.0 µM unless noted. In short, it runs like this:
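DNA repair mutant yeast, compound exposure, growth read-out; inhibition is taken relative to vehicle.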
`N#C/C(=C/c1ccccc1)c1ccccc1`: the growth inhibition is 42.5%.

Consider `COc1ccc(/C(=N\NC(=S)NN)C(c2ccc(OC)cc2)C2C(=O)Oc3ccccc32)cc1` (stereo not drawn), for which the growth inhibition was 13.4%. Consider `O=C1CCCc2[nH]ccc21`, for which the growth inhibition was -14.7%. The figure for `C=C1CC2CC[C@@]34C[C@@H]5O[C@@H]6C(O[C@H]7CC[C@H](CC(=O)OC8[C@@H](C)C9OC%10C[C@]%11(C[C@@H]%12O[C@@]%13(C[C@@H](C)[C@@H]%12O%11)C[C@H](C)[C@@H]%11OC%12CC(C(O)CO)OC%12C[C@@H]%11O%13)OC%10CC9O[C@H]8C[C@H]8O[C@@H](CC[C@@H]1O2)C[C@@H](C)C8=C)O[C@@H]7[C@@H]6O3)C5O4` (stereo partly drawn) is 79.8% (active); for `O=C(OC1C2C=COC(OC3OC(CO)C(O)C(O)C3O)C2C2(CO)OC12)c1ccc(O)cc1` (stereo not drawn) it is -0.15%; for `CC1(C)N=C(N)N=C(N)N1c1ccc(N)cc1` it is 1.7%.

As for `CC1(C)OCC2OC3(c4nc(C#N)c(N)o4)OC(C)(C)OC3C2O1` (stereo not drawn), the growth inhibition was -18.8%. `O=C(c1ccccc1)C(F)S(=O)(=O)O` (stereo not drawn): the growth inhibition was -5.7%. In the case of `O=C1OC(=O)C2C(Cl)C(Cl)C12` (stereo not drawn), the growth inhibition was -5.1%. `CC(=O)[C@@]1(O)CC[C@H]2[C@@H]3CC[C@@H]4C[C@H](O)CC[C@]4(C)[C@H]3[C@H](O)C[C@@]21C`: the growth inhibition was -9.8%. Consider `N#CSc1ccc(NN)cc1`, for which the growth inhibition is 11.2%. With `O=S(=O)(Cc1nc2ccccc2[nH]1)Cc1nc2ccccc2[nH]1`, the growth inhibition is -3.4%.

For `COc1ccc(NS(=O)(=O)c2ccc(NC(CNC(C)S(=O)(=O)O)S(=O)(=O)O)cc2)cc1` (stereo not drawn), the growth inhibition was 18.1%.

The values are drawn from PubChem BioAssay (NCI).
